Bioassay records (PubChem)
A selection: hits, their analogues and other compounds. The true share with any hit is near 2.2%.
TDP-43 yeast inh: TDP-43 toxicity inhibition in yeast; TDP-43 expressing yeast growth rescue, BacTiter-Glo, 24 h; Potency, µM (top dose mostly 46.1 µM), usual class: activators; AID 652104; 410,000 tested, 1.8% active; also: nearly all actives have a fitted effect of over 50% in size
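Luminescence from BacTiter-Glo reports growth of TDP-43-expressing yeast after 24 hr at 30 deg C with compound. Cells were raffinose-pregrown to mid-log, then seeded in galactose medium at OD600=0.02.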
Abeta rescue: compounds reversing amyloid beta toxicity in yeast; yeast expressing A-beta42, growth rescue, OD600, 48 h; response scale: 0% DMSO, 100% iron-clioquinol control; Potency, µM (top dose mostly 46.1 µM), actives largely listed as activators; 410,000 tested, 0.063% active; also: nearly all actives have a fitted effect of over 55% in size
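Yeast A-beta toxicity model in growth medium with pinned compounds, 48 h at 30 C; growth read as absorbance at 600 nm. Normalized to FeCl3/clioquinol equimolar mix (positive) and DMSO (negative).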
ERG Ets-DNA blk: blocks human ERG Ets domain binding to DNA; fluorescence polarization, His-ERG Ets domain / labelled DNA; P11308; 370,000 tested, 0.028% active; Potency, µM (series often up to 76.9 µM), hits mostly inhibitors; active = well fitted inhibition curve with a large enough effect in the polarisation, with a control signal flat; inconclusive = small, poorly fitted or top-dose-only effect, or effect the other way, or a change in a side signal; inactive = no such curve, though single readings can be large or run the other way; the % refers to the polarisation;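 also: polarization taken with two DNA probes labelled with fluorescein and Texas red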
Target sequence (P11308 whole entry, looked up, the tested form may be a part): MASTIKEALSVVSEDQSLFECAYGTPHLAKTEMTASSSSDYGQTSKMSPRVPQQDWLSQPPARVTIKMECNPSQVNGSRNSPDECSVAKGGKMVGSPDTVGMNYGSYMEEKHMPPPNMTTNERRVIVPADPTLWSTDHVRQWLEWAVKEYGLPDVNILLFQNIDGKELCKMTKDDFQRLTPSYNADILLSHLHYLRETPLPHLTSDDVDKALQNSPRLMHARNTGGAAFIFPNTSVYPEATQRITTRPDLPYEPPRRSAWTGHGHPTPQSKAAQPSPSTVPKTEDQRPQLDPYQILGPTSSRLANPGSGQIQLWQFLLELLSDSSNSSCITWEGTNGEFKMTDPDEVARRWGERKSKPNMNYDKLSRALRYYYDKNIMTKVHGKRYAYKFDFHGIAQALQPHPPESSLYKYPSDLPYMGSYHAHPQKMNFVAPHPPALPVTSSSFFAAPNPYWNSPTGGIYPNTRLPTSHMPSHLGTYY
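His-tagged ERG Ets domain (1 uM in the protein solution; 300mM KCl, 50mM Tris-HCl, 1mM EDTA, 1mM DTT, pH 7.5) received compound, then a probe mix of 5 nM fluorescein-DNA and 100nM Texas-615-DNA. Fluorescence polarization was read for both dyes.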
FUS yeast rescue: FUS proteinopathy suppression in yeast; S. cerevisiae FUS-expressing, growth rescue, OD600, 24 h; Potency, µM (series often up to 76.6 µM), most hits filed as activators; 390,000 tested, 0.24% active; also: nearly all actives have a fitted effect of over 55% in size
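Steps: raffinose overnight preculture; dilution to OD 0.005 in 2% galactose minimal medium; compound addition (concentration series); 24hr at 30C, 99% humidity; absorbance read at 600 nm.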
Mito fusion yeast: inhibitors of mitochondrial division or activators of mitochondrial fusion. Potency, µM (doses to about 46.1 µM), most hits filed as activators. 320,000 tested, 0.23% active. S. cerevisiae fusion-defective mutant growth rescue, CellTiterGlo 48 h; also: nearly all actives have a fitted effect of over 45% in size
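Temperature-sensitive fusion-defective S. cerevisiae (e.g. fzo1-1, mgm1-5) were grown with compound in YPEG medium (3% ethanol, 3% glycerol) for 48 hours at 37C. Growth rescue was measured as viability by CellTiterGlo luminescence after 10 minutes at ambient.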
aSyn rescue: rescues yeast growth from alpha-synuclein toxicity; Yeast expressing alpha-synuclein, growth rescue, BacTiter-Glo, 24 h; Potency, µM (series often up to 46.1 µM), actives largely listed as activators; 370,000 tested, 0.14% active; also: nearly all actives have a fitted effect of over 65% in size
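Readout is rescue of growth in alpha-synuclein-expressing yeast, so inhibitors of toxicity appear as activators. Growth after 24 hr at 30 deg C in galactose medium is quantified by luminescence.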
Of the large screens only hits and unclear results are named; the others gave an inactive call. Unless noted, calls follow the shape of the dose curve; as a rule, active = well fitted curve in the direction sought with a large enough effect; inconclusive = small, poorly fitted or top-dose-only effect, or another doubt; inactive = no such curve, though single readings can be large; an effect the other way counts as inactive or inconclusive.

COC(=O)CN1C(=O)[C@H]2[C@@H](c3ccc(C)o3)N3C(=O)CN(Cc4ccccn4)C(=O)[C@@]3(Cc3ccccc3)[C@H]2C1=O	none
COc1ccc(NC(=O)CN(C)C(=O)CSc2ccc3c(c2)OCCO3)cc1	none
COc1ccc(-c2cc(C(F)(F)F)c3c(=O)n(-c4ccccc4)[nH]c3n2)cc1	TDP-43 yeast inh 8.9µM (no result: aSyn rescue)
COC(=O)c1c(-c2cccs2)csc1NC(=O)c1ccc(Br)cc1	none (no result: Mito fusion yeast, aSyn rescue)
O=C(c1ccc2c(c1)N(Cc1ccc(Cl)cc1)C(=O)c1ccccc1S2(=O)=O)N1CCCCCC1	FUS yeast rescue 28µM (no result: Mito fusion yeast, aSyn rescue)
COCCN=c1scc(-c2cc(OC)ccc2OC)n1/N=C/c1c[nH]c2ccccc12	TDP-43 yeast inh 22µM, aSyn rescue inconclusive
COc1ccc(NC(=O)CCS(=O)(=O)c2ccccc2Cl)cc1S(=O)(=O)Nc1ccc(Cl)cc1	FUS yeast rescue 32µM
COc1ccc(-c2cc(C(F)(F)F)nc(NCc3ccccc3)n2)cc1	none (no result: Mito fusion yeast, aSyn rescue)
Cc1c(Cl)cccc1NC(=O)c1ccc2nc(C(C)C)oc2c1	none (no result: Mito fusion yeast, aSyn rescue)
COc1cc(CN(C)c2ncnc3sccc23)ccc1OC(F)F	TDP-43 yeast inh 17.8µM
CC(=O)/C=C\c1ccc(OC(=O)c2cccnc2)cc1	TDP-43 yeast inh 20µM
Cc1nc(Sc2ccccc2)c(C#N)c(C)c1[N+](=O)[O-]	TDP-43 yeast inh 7.1µM, Abeta rescue inconclusive
COc1cc(C#Cc2c(-c3cncn3C)n(C)c3ccc(-c4cnc(OC)nc4)cc23)cc(OC)c1	TDP-43 yeast inh 11µM, Mito fusion yeast inconclusive
CCC(C(=O)Nc1nc(C)c(C)s1)c1ccccc1 (centres undefined)	TDP-43 yeast inh 18µM, Abeta rescue inconclusive
O=C(NC(=S)Nc1ccccc1Cl)C1CC1	TDP-43 yeast inh 10µM
O=[N+]([O-])c1ccc(/C=N/NC(=S)Nc2ccccc2F)o1	TDP-43 yeast inh 13µM
CCCCCCCC1=NN(c2ccc(S(=O)(=O)O)cc2)C(=O)C1N=O (centres undefined)	none (no result: ERG Ets-DNA blk, Mito fusion yeast)
CCc1ccc(-n2c(=O)c3sc4ccccc4c3n(CC(=O)NCc3ccccc3)c2=O)cc1	none (no result: Mito fusion yeast, aSyn rescue)
C[C@H]1CN([C@@H](C)CO)C(=O)CCCn2cc(nn2)CO[C@@H]1CN(C)S(=O)(=O)c1ccc(C#N)cc1	none (no result: ERG Ets-DNA blk, Mito fusion yeast)
COc1cc(-c2csc(C)n2)ccc1O	none
O=C(Nc1nnc(-c2ccco2)o1)c1ccc2ccccc2c1	Abeta rescue inconclusive, Mito fusion yeast 13µM (no result: FUS yeast rescue)
COCCn1c(/C=C/c2ccccc2)nc2ccccc21	none
CCc1ccc(NC(=O)C2CCCN(S(=O)(=O)c3cccc4nonc34)C2)cc1 (centres undefined)	none (no result: Mito fusion yeast, aSyn rescue)
CCOC(=O)N1CCC2(CC1)OC(=O)C(C)=C2C(=O)NCc1cccc(OC)c1	none (no result: Mito fusion yeast, aSyn rescue)
Cc1cccc2c(/C=C/c3ccc(N(C)C)cc3)ccnc12	none (no result: TDP-43 yeast inh, Abeta rescue, ERG Ets-DNA blk, FUS yeast rescue, Mito fusion yeast)
Oc1cccc(Nc2ccccc2)c1	TDP-43 yeast inh 13µM
C=CCn1cccc(C(=O)Nc2ccc(Cl)cc2)c1=O	TDP-43 yeast inh 10µM, Mito fusion yeast inconclusive
O=C(Nc1ccccc1)N1CCN(c2nc(-c3ccccc3)ns2)CC1	TDP-43 yeast inh 11µM
Cc1cc(NS(=O)(=O)c2ccc(-c3ccccc3)cc2)no1	TDP-43 yeast inh 10µM, Abeta rescue inconclusive
CC(=O)Nc1ccc(-c2ccnc3c2CC(C(=O)Nc2cccc(Oc4ccccc4)c2)O3)cc1 (centres undefined)	TDP-43 yeast inh inconclusive, FUS yeast rescue 11µM (no result: ERG Ets-DNA blk, Mito fusion yeast)
COc1ccccc1C(=O)Nc1ccc(Br)c2cccnc12	none
CCN(CC)CCCNC(=O)Cn1nc(N2CCN(c3ccccc3OC)CC2)ccc1=O	none (no result: Mito fusion yeast, aSyn rescue)
CC1(C(=O)Nc2cccc3c2CCCC3)CCN1C(=O)CCC1CCCC1 (centres undefined)	TDP-43 yeast inh inconclusive, aSyn rescue inconclusive (no result: ERG Ets-DNA blk, Mito fusion yeast)
Cc1cc(C)c(C#N)c(SCc2ccc([N+](=O)[O-])cc2)n1	none
CCCNC(=O)C1(C)CCN1C(=O)C/C=C/c1ccccc1 (centres undefined)	none (no result: ERG Ets-DNA blk, Mito fusion yeast)
Cc1nnc(NC(=O)c2ccc3ccccc3c2)o1	TDP-43 yeast inh inconclusive, Abeta rescue 16µM, aSyn rescue inconclusive
Cc1cccc(NC(=O)c2ccc(COc3ccc(Cl)cc3Cl)o2)n1	TDP-43 yeast inh 18µM, FUS yeast rescue inconclusive
CCN(c1ccccc1)c1nnc(NC(=O)Nc2ccc(C)cc2)s1	none (no result: Mito fusion yeast, aSyn rescue)
O=C(NC1CCCC1)C(c1ccncc1)N(CCCN1CCOCC1)C(=O)c1ccc(-c2ccccc2)[nH]1 (centres undefined)	none
O=C(Nc1ccccc1C(=O)N1CCN(c2cccc(Cl)c2)CC1)C1=CSCCO1	TDP-43 yeast inh inconclusive, Abeta rescue inconclusive, Mito fusion yeast 35.5µM
CN(C(=O)CSc1nc2ccc(NC(=O)c3cccs3)cc2s1)c1ccccc1	FUS yeast rescue inconclusive (no result: Mito fusion yeast, aSyn rescue)
